Drawing on the supplement of paper PMC9262897, “Low-cost anti-mycobacterial drug discovery using engineered E. coli” (Nature Communications, 2022), this text covers growth for 7 compounds.

Assay in all cases: growth (OD600 after 10 h); higher = more growth (less inhibition)
Assay [1] has as its system E. coli TESEC Alr+ wild-type control. The note with it: compound 0.1 mM; raw OD600 reference: median of DMSO wells 0.241, cell-free background 0.041. The method, then: (§1)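 TESEC Mtb Alr E. coli, or the Alr+ wild-type control, in 384-well plates with Prestwick library compounds at 0.1 mM and 1% DMSO, across arabinose induction levels of 1E3 to 1E7 nM. Growth is read as OD600 after 10 h at 37 °C in triplicate biological replicates.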

For assay [2], the system named is E. coli TESEC Mtb Alr. The note with it: compound 0.1 mM. The method, then: as §1
In assay [3] the test system is E. coli TESEC Mtb Asd. The note with it: compound 0.1 mM. The protocol:
(§2)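 TESEC E. coli strains in which the native enzyme is deleted and replaced by arabinose-inducible Mtb Asd, DapB, CysH or TrpD, each grown in its selective medium. Strains were screened against the Prestwick library at 0.1 mM and 1% DMSO in 384-well format at low and high arabinose induction. Growth is read as OD600 after 10 h in triplicate.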

Assay [4] relates to E. coli TESEC Mtb DapB. The conditions noted are these: compound 0.1 mM. The protocol:
as §2

Assay [5] has as its system E. coli TESEC Mtb Alr. The conditions noted are these: compound 0.1 mM. The protocol:
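TESEC Mtb Alr E. coli (ΔaraC ΔtolC ΔentC Δalr ΔdadX, arabinose-inducible Mtb Alr) or the Alr+ wild-type control strain, grown in defined M9-fructose medium without D-alanine in 96-well plates with Prestwick library compounds at 0.1 mM and 1% DMSO. Low Alr induction is 0.1 µM arabinose and high induction is 10 mM arabinose.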
This is another data set of the same source.

Setting [6] is: arabinose 1000 nM, raw OD600 reference: median of DMSO wells 0.294, cell-free background 0.041.
Where [7] appears, read: arabinose 10000 nM, raw OD600 reference: median of DMSO wells 0.264, cell-free background 0.041.
Setting [8] is: arabinose 100000 nM, raw OD600 reference: median of DMSO wells 0.201, cell-free background 0.041.
Setting [9] is: arabinose 1000000 nM, raw OD600 reference: median of DMSO wells 0.193, cell-free background 0.041.
Setting [10] is: arabinose 10000000 nM, raw OD600 reference: median of DMSO wells 0.146, cell-free background 0.041.
Setting [11] is: arabinose induction (level): High, raw OD600 reference: median of DMSO wells 0.331, cell-free background 0.041.
Where [12] appears, read: arabinose induction (level): Low, raw OD600 reference: median of DMSO wells 0.417, cell-free background 0.041.
Setting [13] is: arabinose induction (level): High, raw OD600 reference: median of DMSO wells […], cell-free background 0.041.
[14] abbreviates: arabinose induction (level): Low, raw OD600 reference: median of DMSO wells 0.227, cell-free background 0.041.
Setting [15] is: arabinose 100 nM, raw OD600 reference: median of DMSO wells 0.413, cell-free background 0.052.
[16] abbreviates: arabinose 10000000 nM, raw OD600 reference: median of DMSO wells […], cell-free background 0.052.

Where a name gives a salt, the structure may show the parent alone. ± gives the standard deviation of the averaged measurements.

For `CC(=O)CC(c1ccc([N+](=O)[O-])cc1)c1c(O)c2ccccc2oc1=O` (centres undefined) [Acenocoumarol], the growth amounted to 0.244 ± 0.0011 in assay [1]; 0.298 ± 0.0045 in assay [2] (setting [6]); 0.2588 ± 0.0011 in assay [2] (setting [7]); 0.175 ± 0.0092 in assay [2] (setting [8]); 0.1675 ± 0.0012 in assay [2] (setting [9]); 0.139 ± 0.0017 in assay [2] (setting [10]). The growth in assay [3] (setting [11]) turned out to be 0.26 ± 0.023; in assay [3] (setting [12]), 0.293 ± 0.051; in assay [4] (setting [13]) it was 0.175 ± 0.015; in assay [4] (setting [14]) it was 0.189 ± 0.0085; in assay [5] (setting [15]), 0.395 ± 0.011; in assay [5] (setting [16]), 0.323 ± 0.024.

For the compound `Cn1c(=O)c2c(ncn2CC(O)CO)n(C)c1=O` (centres undefined) [Diprophylline], the growth was determined as 0.253 ± 0.0057 in assay [1]; 0.271 ± 0.026 in assay [2] (setting [6]); 0.249 ± 0.013 in assay [2] (setting [7]); 0.197 ± 0.018 in assay [2] (setting [8]); 0.182 ± 0.0025 in assay [2] (setting [9]); 0.138 ± 0.0093 in assay [2] (setting [10]). Further, the growth worked out at 0.367 ± 0.021 in assay [3] (setting [11]); 0.452 ± 0.052 in assay [3] (setting [12]); 0.206 ± 0.0061 in assay [4] (setting [13]); 0.24 ± 0.017 in assay [4] (setting [14]); 0.421 ± 0.0097 in assay [5] (setting [15]); 0.313 ± 0.057 in assay [5] (setting [16]).

In the case of `Cc1c(-c2ccccc2)oc2c(C(=O)OCCN3CCCCC3)cccc2c1=O` [Flavoxate hydrochloride], the growth was found to be 0.139 ± 0.0069 in assay [1]; 0.171 ± 0.0084 in assay [2] (setting [6]); 0.248 ± 0.0097 in assay [2] (setting [7]); 0.145 ± 0.0026 in assay [2] (setting [8]); 0.105 ± 0.0025 in assay [2] (setting [9]); 0.139 ± 0.0023 in assay [2] (setting [10]). The growth in assay [3] (setting [11]) worked out at 0.217 ± 0.06; in assay [3] (setting [12]), 0.381 ± 0.04; in assay [4] (setting [13]), 0.168 ± 0.011; in assay [4] (setting [14]), 0.234 ± 0.12; in assay [5] (setting [15]) it was 0.398 ± 0.015; in assay [5] (setting [16]) it was 0.262 ± 0.019.

Regarding `Cc1ccc(S(=O)(=O)NC(=O)NN2CC3CCCC3C2)cc1` (centres undefined) [Gliclazide], the growth was 0.244 ± 0.012 in assay [1]; 0.309 ± 0.0099 in assay [2] (setting [6]); 0.271 ± 0.0064 in assay [2] (setting [7]); 0.222 ± 0.017 in assay [2] (setting [8]); 0.192 ± 0.0036 in assay [2] (setting [9]); 0.177 ± 0.0042 in assay [2] (setting [10]). In addition, the growth in assay [3] (setting [11]) came out at 0.298 ± 0.032; in assay [3] (setting [12]), 0.364 ± 0.071; in assay [4] (setting [13]), 0.212 ± 0.011; in assay [4] (setting [14]) it was 0.28 ± 0.042; in assay [5] (setting [15]), 0.404 ± 0.02; in assay [5] (setting [16]) it was 0.372 ± 0.0073.

`CC(C)NCC(O)COc1ccc(COCCOC(C)C)cc1` (centres undefined) [Bisoprolol fumarate]: the growth in assay [1] was found to be 0.227 ± 0.01; in assay [2] (setting [6]), 0.302 ± 0.01; in assay [2] (setting [7]), 0.254 ± 0.01; in assay [2] (setting [8]), 0.222 ± 0.032; in assay [2] (setting [9]), 0.192 ± 0.0099; in assay [2] (setting [10]), 0.14 ± 0.0055. Further, the growth in assay [3] (setting [11]) stood at 0.391 ± 0.017; in assay [3] (setting [12]) it was 0.467 ± 0.07; in assay [4] (setting [13]) it was 0.184 ± 0.017; in assay [4] (setting [14]) it was 0.227 ± 0.027; in assay [5] (setting [15]) it was 0.409 ± 0.016; in assay [5] (setting [16]) it was 0.37 ± 0.028.

For the compound `CC(C)(C)CC(C)(C)c1ccc(OCOCCOCCO)c(Cc2cc(C(C)(C)CC(C)(C)C)cc(Cc3cc(C(C)(C)CC(C)(C)C)ccc3OCOCCOCCO)c2OCOCCOCCO)c1` [Tyloxapol], the growth in assay [1] came out at 0.341 ± 0.018; in assay [2] (setting [6]) it was 0.323 ± 0.0088; in assay [2] (setting [7]), 0.256 ± 0.0056; in assay [2] (setting [8]), 0.455 ± 0.027; in assay [2] (setting [9]), 0.171 ± 0.0031; in assay [2] (setting [10]), 0.261 ± 0.032. For the same compound, the growth in assay [3] (setting [11]) is 0.475 ± 0.018; in assay [3] (setting [12]), 0.509 ± 0.0063; in assay [4] (setting [13]), 0.217 ± 0.018; in assay [4] (setting [14]) it was 0.261 ± 0.033; in assay [5] (setting [15]) it was 0.418 ± 0.016; in assay [5] (setting [16]) it was 0.4093 ± 0.0033.

For the compound `COC(=O)Nc1nc2cc(Sc3ccccc3)ccc2[nH]1` [Fenbendazole], the growth in assay [1] was 0.233 ± 0.0041; in assay [2] (setting [6]), 0.273 ± 0.022; in assay [2] (setting [7]), 0.273 ± 0.012; in assay [2] (setting [8]), 0.189 ± 0.012; in assay [2] (setting [9]), 0.195 ± 0.057; in assay [2] (setting [10]) it was 0.144 ± 0.0032. Besides, the growth was 0.382 ± 0.11 in assay [3] (setting [11]); 0.434 ± 0.018 in assay [3] (setting [12]); 0.2 ± 0.013 in assay [4] (setting [13]); 0.252 ± 0.041 in assay [4] (setting [14]); 0.421 ± 0.0066 in assay [5] (setting [15]); 0.352 ± 0.025 in assay [5] (setting [16]).
